Laboratory results as given in PubChem BioAssay AID1117319 (Southern Research Institute, 2015).
In all, about 260,000 compounds went through this assay and about 1,500 (0.58%) were called active. Inconclusive results (about 5%) are left out.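 How the source made its calls: active means inhibition above a set limit at one or more doses, reproduced on every date tested; inconclusive means results disagree between test dates, or hit never tested in dose response; inactive means the rest.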 Not all results are given here. Entries with a potency or affinity are not part of this list.

target: Virion infectivity factor (Human immunodeficiency virus type 1 group M subtype B (isolate BH10)) + Virion infectivity factor (Human immunodeficiency virus type 1 group M subtype B (isolate BRU/LAI)) + Virion infectivity factor (Human immunodeficiency virus type 1 group M subtype B (isolate PCV12)) + Virion infectivity factor (Human immunodeficiency virus type 1 group M subtype B (isolate HXB2)) + DNA dC->dU-editing enzyme APOBEC-3G (Homo sapiens) (UniProt P69720+P69721+P69722+P69723+Q9HC16); assay: inhibitors of Vif binding to APOBEC3G peptide, primary screen, biochemical, TR-FRET, GST-Vif 1-94, biotin-A3G peptide, dose response retest (AID 1117319); settings: stronger effect = higher value;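 further: Vif residues 1-94 fused to GST binding biotinylated APOBEC3G peptide 110-148; 0% = full assay without inhibitor and 100% = GST in place of GST-Vif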

inhibition, inactive:
COCCNC(=O)c1cc(-c2ccncc2)nc2ccc(S(=O)(=O)N3CCOCC3)cc12 -13.5%
CC1(C)[C@@H](O)CC[C@]2(C)[C@H]3C(=O)C=C4[C@@H]5C[C@@](C)(C(=O)O)CC[C@]5(C)CC[C@@]4(C)[C@]3(C)CC[C@@H]12 27.5%
Cc1ccc(C2C(C#N)=C(N)Oc3cc(C)oc(=O)c32)o1 (stereo not drawn) -6.32%
Cc1ccc([C@H]2C(C#N)=C(N)Oc3cc(C)oc(=O)c32)o1 1.59%
CCCCCC(=O)NNC1CC(=O)N(c2ccccc2)C1=O (stereo not drawn) -9.34%
C[C@H](N)c1nnc(SCc2ccc(Cl)cc2Cl)o1 1.96%
CCN1C(C)=C(C)S/C1=C1\SC(=S)N(N)C1=O 7%
Cn1cc(/C=N/NC(=O)c2cc3cc(Br)ccc3o2)c2ccccc21 -7.92%
O=C(O)Cn1cc(/C=N/NC(=O)c2cc3cc(Br)ccc3o2)c2ccccc21 0.84%
COc1ccc(Cl)cc1C(=O)NNC(=O)CSc1nnc2ccccn12 -2.97%
O=C(/C=N/O)Nc1cccnc1 28.5%
COC(=O)/C=C/C(=O)Nc1cccnc1 15.1%
CCOc1c(OC(C)=O)ccc(/C=C/c2ccc3cccc(OC)c3n2)c1[N+](=O)[O-] 21.2%
COc1c(OC(C)=O)ccc(/C=C/c2ccc3cccc(OCc4ccccc4)c3n2)c1[N+](=O)[O-] 5.7%
O=C(CSCC(=O)c1ccccc1)Nc1ccccc1Cl -5.7%
COc1ccc(C(=O)Nc2cccc(-c3nnc(-c4ccco4)o3)c2)cc1 -0.63%
S=C(NCCN1CCOCC1)N/N=C/c1ccccc1 0.06%
Oc1ccc(/C=N/NC(=S)NCCN2CCOCC2)c(O)c1 24.1%
CC(=O)NCCOc1ccc(C(=O)O)cc1 -5.42%
CCCCOC(=O)n1c(=O)oc2ccc(S(=O)(=O)N3CCCCC3)cc21 -5.83%
O=C(O)c1cc([N+](=O)[O-])cc2ccccc12 -6.07%
O=[N+]([O-])c1cc(-c2ccccc2)cc([N+](=O)[O-])c1O -4.83%
Cc1cc(Cl)c2oc(C(=O)N3CCN(c4cnccn4)CC3)c(C)c2c1 2.03%
CC(C)(C)NC(NC(=O)Cc1ccccc1)C(Cl)(Cl)Cl (stereo not drawn) 2.28%
O=C(Cc1ccccc1)NC(Nc1cccc2ccccc12)C(Cl)(Cl)Cl (stereo not drawn) -5.91%
CN(CCC1CCOCC1)C(=O)C1CCC(=O)N(CCc2ccc(Cl)cc2)C1 (stereo not drawn) -0.45%
CN1/C(=C\C=Nc2ccccc2)C(C)(C)c2ccccc21 13.4%
CN1/C(=C\C=Nc2ccc3ccccc3c2)C(C)(C)c2ccccc21 15.9%
Cc1nc2ccccc2nc1-c1ccc([N+](=O)[O-])cc1 3.82%
COc1cc2c3c(c1OC)C1(C=CC(=O)C=C1)CC3N(C(=O)c1ccccc1)CC2 (stereo not drawn) 16.3%
COc1cc2c3c(c1OC)C1(C=CC(=O)C=C1)CC3N(C(C)=O)CC2 (stereo not drawn) 25.2%
O=S(=O)(Nc1ccccc1)c1ccc(-c2cnc(C3CC3)o2)cc1 5.89%
COc1cccc(=O)c2c(C)n(CC(=O)c3ccccc3)c(C)c12 19.6%
CCOc1ccccc1OCC(=O)O 2.95%
CCOc1ccc2c(C)c(C)c(=O)oc2c1OCC -2.36%
COC(=O)c1c(C(=O)OC)c(C)n(Cc2ccco2)c1C 1.05%
COc1cccc(-n2c(C)c3c(OC)cccc(=O)c3c2C)c1 31.7%
CCOc1ccccc1N1CCN(Cc2ccco2)CC1 0.19%
CCOc1cccc2cc(C(C)=O)oc12 -1.92%
CCOc1ccccc1N1C(=O)c2ccc(C(=O)O)cc2C1=O -5.01%
CCN(CC(=O)Nc1c(F)cccc1F)C(=O)c1ccc2c(c1)OCCO2 8.86%
CCOc1ccc(CN(C)C(=O)CCc2ccc(S(=O)(=O)N3CCCCCC3)cc2)cc1 -5.71%
CNC(=O)c1c(NC(=O)CS(=O)(=O)c2ccccc2)sc(C)c1C 2.6%
OC1CCCN(C(=S)Nc2ccc(SC(F)F)cc2)C1 (stereo not drawn) 21.9%
Cc1ccc(NC(=O)CSc2nc(=O)n(CCN(C)C)c3c2CCCC3)cc1Cl -8.42%
COC(=O)c1cc2occc2n1CC(=O)N(C)C1CCCCC1 15.2%
CN1CCN(c2cc(N3CCc4ccccc4C3)c(F)cc2[N+](=O)[O-])CC1 -1.87%
COc1ccc(Br)c(C(=O)NNC(=O)c2ccc(NS(=O)(=O)c3cccs3)cc2)c1 2.76%
C(C#CCN1CCOCC1)#CCN1CCOCC1 5.57%
CCc1ccccc1Nc1nc(N)nc(CSc2nnnn2C)n1 0.07%
CSCCC(NC(=O)/C(=C\c1ccc(Cl)cc1)NC(=O)c1ccccc1)C(=O)O (stereo not drawn) 1.24%
CCOc1ccccc1C(c1c(C)n(C)n(-c2ccccc2)c1=O)c1c(C)n(C)n(-c2ccccc2)c1=O -1.18%
COc1ccc(-n2c(C)c3c(OC)cccc(=O)c3c2C)cc1 32.9%
COc1cccc(=O)c2c(C)n(-c3cc(C)cc(C)c3)c(C)c12 21.8%
CCOc1ccccc1-c1cc(-c2ccccc2)nc2c1c(=O)n(C)c(=O)n2C -7.81%
COc1ccc(CNC(=O)Cn2cnc3c(OCc4ccccc4)ncnc32)cc1 -3.17%
Cc1ccc(S(=O)(=O)Nc2ccccc2-c2ccccc2)cc1 -0.15%
Cc1ccc(S(=O)(=O)c2c(C)nn(C(C)(C)C)c2OC(=O)CC(C)C)cc1 -0.23%
CCN1CCN(C(=O)Cn2cnc3sc(C)c(S(=O)(=O)N4CCN(c5ncccn5)CC4)c3c2=O)CC1 6.94%
CN=c1scc(C)n1/N=C/c1cc(Br)c(O)c(OC)c1 17.7%
CCN=c1scc(-c2cccs2)n1/N=C/c1cc(OC)ccc1O 11.2%
CN=c1scc(-c2ccccc2F)n1/N=C/c1ccc[nH]1 3.11%
COCCN=c1scc(-c2cccs2)n1/N=C(\C)c1ccco1 -4.46%
